A549 viability: kills or reduces viability of A549 cells in Nrf2 counter-screen; A549 ARE-Fluc cells, CellTiter-Fluor viability, 18-24 h; Potency, µM (doses to about 46 µM), actives largely listed as inhibitors; 390,000 tested, 0.16% active; AID 504648
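A549 ARE_Fluc cells in 5% FBS OPTI-MEM were exposed to compounds in concentration-response for 18-24 h at 37 deg C. Viability was read by CellTiter-Fluor fluorescence (Ex 405/Em 525) after 30 min, before the luciferase read.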
IDH1 R132H inh: human IDH1 R132H inhibition. O75874. IDH1-R132H enzyme, NADPH consumption, diaphorase/resazurin fluorescence. Potency, µM (top dose mostly 76.6 µM), usual class: inhibitors. 390,000 tested, 0.093% active; also: nearly all actives have a fitted effect of over 65% in size
Target sequence (O75874 whole entry R132H, stated change not applied): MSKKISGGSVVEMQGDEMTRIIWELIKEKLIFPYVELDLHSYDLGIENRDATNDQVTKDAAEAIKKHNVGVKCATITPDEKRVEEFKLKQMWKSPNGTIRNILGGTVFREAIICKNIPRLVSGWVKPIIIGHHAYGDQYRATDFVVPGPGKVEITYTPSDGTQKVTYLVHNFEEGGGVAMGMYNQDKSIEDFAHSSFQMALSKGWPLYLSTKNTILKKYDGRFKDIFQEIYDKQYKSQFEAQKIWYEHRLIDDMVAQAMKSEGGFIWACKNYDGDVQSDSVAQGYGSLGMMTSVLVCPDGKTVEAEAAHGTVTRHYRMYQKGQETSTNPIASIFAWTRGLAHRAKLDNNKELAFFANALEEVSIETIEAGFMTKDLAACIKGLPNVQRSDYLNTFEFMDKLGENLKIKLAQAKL
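IDH1-R132H (0.5 ug/mL dispensed) in pH 7.5 Tris buffer was preincubated 30 min with compound, then given a substrate mix of 0.016 mM NADPH and 2 mM alpha-KG for 80 min at room temperature; remaining NADPH was read by diaphorase/resazurin fluorescence.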
Nrf2 block: Nrf2 pathway inhibition | A549 ARE-Fluc reporter, luciferase luminescence, 18-24 h | Potency, µM (doses to about 46 µM), actives largely listed as inhibitors | 360,000 tested, 2.1% active | AID 504444; also: nearly all actives have a fitted effect of over 60% in size
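Two sequential reads on A549 ARE_Fluc cells exposed to compound for 18-24 h: a CellTiter-Fluor fluorescence read for viability, then a luciferase luminescence read for Nrf2/ARE activity.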
Giardia killer: Giardia lamblia killing. Giardia lamblia trophozoite viability. activity change, % at 7.66 µM, hits read low. 340,000 tested, 0.15% active; in the data active = activity change below about -80%; inconclusive = between about -30% and that limit;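 also: parasites exposed to compound for two days anaerobically before the ATP read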
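Compounds were tested on trophozoites seeded at 100 cells/well and held 48 hrs at 37 deg C anaerobically. An ATP-based luminescent kit measured the remaining live cells.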
Anesthetic bind: candidate novel general anesthetic via apoferritin binding; P02791; apoferritin/1-aminoanthracene competitive binding, fluorescence; Potency, µM (highest dose often 77.5 µM), usual class: inhibitors; 350,000 tested, 0.074% active; AID 485281; also: nearly all actives have a fitted effect of over 20% in size
Target sequence (P02791 2-175 limits assumed): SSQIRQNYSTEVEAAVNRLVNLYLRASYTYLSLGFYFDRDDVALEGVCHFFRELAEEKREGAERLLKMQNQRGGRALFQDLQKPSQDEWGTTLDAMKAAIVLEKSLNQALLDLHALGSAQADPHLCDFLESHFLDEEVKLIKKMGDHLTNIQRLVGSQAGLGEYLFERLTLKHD
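Concentration-response curves derived by four-parameter Hill fitting of normalized fluorescence, where compounds displaced 1-AMA from 10 uM horse apoferritin following a brief 10 min room-temperature incubation; propofol titration acted as positive control.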
Nrf2 ARE act: activates Nrf2 signaling; 410,000 tested, 0.31% active; AID 624171; AREc32 ARE-luciferase reporter (MCF7-derived line), luminescence, 24 h; Potency, µM (titrated, usually from 46.1 µM), most hits filed as activators; also: nearly all actives have a fitted effect of over 65% in size
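Steps: seed AREc32_Fluc cells (1000/well, 5% FBS OPTI-MEM); incubate overnight at 37 deg C; add 23 nL compound; incubate 24 hr; add Steady-Glo; hold 30 min RT; read luminescence.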
A number is an active result; n = inactive; u = inconclusive; x = no result given. An excerpt weighted towards active compounds, which were near 2.3% of everything screened. Unless noted, calls follow the shape of the dose curve; as a rule, active = well fitted curve in the direction sought with a large enough effect; inconclusive = small, poorly fitted or top-dose-only effect, or another doubt; inactive = no such curve, though single readings can be large; an effect the other way counts as inactive or inconclusive.

SMILES	A549 viability	IDH1 R132H inh	Nrf2 block	Giardia killer	Anesthetic bind	Nrf2 ARE act
COc1ccc(CN(C)C(=O)c2cccc(S(=O)(=O)N3CCCc4ccccc43)c2)c(OC)c1OC	u	n	23µM	n	x	n
COc1ccc(-c2noc(C3CCCN(C(=O)c4ccccc4)C3)n2)cc1 (stereo unspecified)	n	n	u	n	n	n
CCCCNC(=O)CCCn1c(=O)c2ccccc2n(Cc2ccc(Cl)cc2)c1=O	n	n	n	x	n	n
Cc1ccccc1OCC(=O)Nc1ccc2nc(SCc3ccccc3)sc2c1	n	n	n	x	n	n
Cc1cccc(C(=O)Nc2nc(-c3ccc(Br)cc3)ns2)c1	n	n	n	x	n	n
Cc1ccc(S(=O)(=O)CC(=O)N2CCN(c3ccc([N+](=O)[O-])cc3)CC2)cc1	n	n	u	n	x	n
CC(=O)Nc1ccccc1OC1=N[S+](=O)([O-])c2ccccc21	n	x	n	x	x	x
Oc1cccc2ccc(/C=C/c3ccccc3Cl)nc12	n	n	n	n	n	u
CC(=O)OCC(=O)[C@@]1(O)CC[C@H]2[C@@H]3CCC4=CC(=O)CC[C@]4(C)[C@H]3C(=O)C[C@@]21C	n	n	n	n	n	n
Clc1nc(NCc2cccs2)c2[nH]cnc2n1	n	x	23µM	n	x	x
CCOc1ccc2oc(=O)cc(CN3CCN(Cc4ccc(F)cc4)CC3)c2c1	n	n	n	x	n	n
COc1cccc2c1C(=O)c1c(O)c3c(c(O)c1C2=O)C[C@@](O)(C(=O)CO)C[C@@H]3OC1CC(N)C(O)C(C)O1 (stereo partly specified)	8.2µM	n	5.8µM	n	x	n
COc1ccc(Cn2c(C(=O)O)c(CNCc3ccc(OC)cc3OC)c3ccc(C)cc32)cc1	13µM	n	u	x	n	n
CC(C)Cn1c(N)c(C(=O)CSc2nc3ncc(Cl)cc3[nH]2)c(=O)n(C)c1=O	u	n	11.6µM	n	x	n
Cc1nn(C)c(C)c1CNC(=O)c1nn2c(c1Cl)NC(c1cccs1)CC2C(F)(F)F (stereo unspecified)	n	n	16µM	n	n	n
CC(=O)c1sc(C(C)(C)C)cc1NC(=O)/C=C/C(=O)O	n	n	n	n	n	16µM
CCOC(=O)c1c(NC(C)=O)sc2c1CCN(Cc1ccccc1)C2	n	n	n	n	n	n
COC(=O)c1cc(CSc2nc3ccc(C)cc3[nH]2)oc1C	n	n	20.6µM	n	u	n
Cc1ccc(N2CCN(S(=O)(=O)c3ccc4c(c3)CC(=O)N4)CC2)cc1	n	x	n	x	x	x
O=C(NCc1ccccc1Cl)c1ccc2oc(=O)n(Cc3ccccc3)c2c1	n	n	x	x	u	n
O=C1c2ccccc2C(=O)N1CCC#C/C=C1\c2ccccc2C(=O)N1c1ccccc1	x	n	x	x	x	n
Cc1cccc(CNC(=O)c2oc3c(c2C)-c2nn(Cc4ccccc4Cl)cc2CC3)c1	n	n	n	x	n	n
COC(=O)Nc1ccc(S(=O)(=O)NC2CCS(=O)(=O)C2)cc1 (stereo unspecified)	n	n	n	n	n	n
CCS(=O)(=O)c1ncc(Cl)c(C(=O)NCc2ccccc2)n1	u	x	18µM	x	n	n
COc1ccc([N+](=O)[O-])cc1NCc1ccco1	n	n	u	n	n	11µM
SMILES	A549 viability	IDH1 R132H inh	Nrf2 block	Giardia killer	Anesthetic bind	Nrf2 ARE act
COc1ccc(CNC(=O)c2nc(S(=O)(=O)Cc3ccccc3)ncc2Cl)cc1	u	u	18µM	n	n	n
Cc1ccc(C(C)C)c(OCC(=O)Nc2ccc(O)c(-c3nc4cc(Cl)ccc4o3)c2)c1	n	u	n	x	n	u
CCCc1c(C(=O)N/N=C/c2cccs2)nnn1-c1nonc1N	n	n	n	n	n	8.9µM
Cc1ccc(Nc2nc(N)nc(CCl)n2)cc1	n	n	n	n	n	u
CCCCc1ccc(S(=O)(=O)NC2CCS(=O)(=O)C2)cc1 (stereo unspecified)	n	n	18.4µM	n	n	n
Cc1cc(=O)oc2cc(NC(=O)c3ccccc3Cl)ccc12	n	n	n	n	n	5µM
Cc1ccccc1-c1cc(C(=O)Nc2sc(C(=O)OC(C)C)c(C)c2C#N)c2ccccc2n1	7.3µM	n	2.6µM	n	u	n
CC12CCC(=O)C=C1CCC1C2CCC2(C)C1CC[C@]2(O)C(=O)CO (stereo partly specified)	n	n	u	n	n	n
CCN(Cc1ccccc1)S(=O)(=O)c1cc(C(=O)NC2CCCCCC2)ccc1OC	u	n	u	n	n	n
CCN(CC)CCCNC(=O)c1nn(C)c2c1CS(=O)(=O)c1ccccc1-2	n	n	18µM	x	n	n
N#Cc1nc(-c2ccco2)oc1N1CCOCC1	n	n	x	n	n	12.6µM
Cn1c(CNC(=O)CSc2nc(-c3ccccc3F)nc3cc(=O)[nH]n23)nc2ccccc21	n	n	u	x	n	n
O=C(c1cccs1)n1nc(-c2ccco2)nc1SCc1ccccc1	x	n	n	n	28µM	n
CCN(Cc1ccccc1)S(=O)(=O)c1ccc(C(=O)Nc2nnc(-c3ccccc3OC)o2)cc1	n	n	13µM	n	n	n
COc1ccc(NC(=O)C(C)n2nc(-c3cc(C)ccc3C)c3c(c2=O)CCCC3)cc1 (stereo unspecified)	n	n	u	x	u	n
COc1cccc(C2c3c(ncn(-c4cccc(C#N)c4)c3=N)Oc3ccc4ccccc4c32)c1 (stereo unspecified)	n	x	u	x	x	x
Cc1ccc(C)c(Cn2c(-c3cccs3)nc3ccccc32)c1	u	n	23.1µM	x	n	n
O=C(c1ccccc1)c1c[nH]c(C(=O)C(Cl)(Cl)Cl)c1	n	n	n	n	n	n
Cc1ccc(CSC2=NS(=O)(=O)c3ccccc32)cc1	n	x	n	n	x	x
N=c1c2c(ccn1CCc1ccccc1)Oc1ccc3ccccc3c1C2c1ccccc1 (stereo unspecified)	3.7µM	x	3.7µM	x	x	x
CCOc1ccccc1NC(=O)CCC(=O)Nc1ccccc1OCC	n	n	n	n	n	n
COc1ccc(C2CC(c3cccc(F)c3)=NN2c2ccc(S(N)(=O)=O)cc2)cc1 (stereo unspecified)	n	n	u	n	x	n
Cc1cccc2sc(N(Cc3cccnc3)C(=O)CCS(=O)(=O)c3ccccc3)nc12	n	n	x	x	n	22.4µM
COc1ccccc1OCC(=O)Nc1nnc(-c2ccco2)s1	n	n	n	n	n	11µM
Cc1cccc(NC(=O)c2oc3ccccc3c2NC(=O)c2cc(=O)c3ccc(C)cc3o2)c1	n	n	n	x	n	n

Bioassay records deposited in PubChem BioAssay by National Center for Advancing Translational Sciences (NCATS).
